Laboratory results: the supplement of paper PMC13380429

System: Vero E6 infected with SARS-CoV-2
Assay: inhibition of SARS-CoV-2 cytopathic effect; higher = more antiviral protection, active = above 15
Conditions: 48 h

Measured: inhibition of SARS-CoV-2 cytopathic effect

C#C[C@]1(OC(C)=O)CC[C@H]2[C@@H]3CCC4=CC(=O)CC[C@@H]4[C@H]3CC[C@@]21C [norethindrone-acetate]
inactive: 1 nM 0.09% | 8.33 nM 0.03% | 100 nM -1.33% | 833.33 nM 0.02% | 10000 nM 1.02%

CN1CCCC(CN2c3ccccc3Sc3ccccc32)C1 (stereo not given) [mepazine]
inactive: 1 nM -2.3% | 8.33 nM 3.28% | 100 nM 3.56% | 833.33 nM -2.75% | 10000 nM 5.75%

O=C(O)/C=C/c1ccc(O)cc1 [naringeninic-acid]
inactive: 1 nM 1.32% | 8.33 nM -1.82% | 100 nM -12% | 833.33 nM -0.34% | 10000 nM -0.09%

O=C(O)CNC(=O)C(CS)Cc1ccccc1 (stereo not given) [thiorphan]
inactive: 1 nM -4.27% | 8.33 nM -1.61% | 100 nM -5.99% | 833.33 nM -4.04% | 10000 nM -6.09%

CCN(CC)CCCC(C)Nc1ccnc2cc(Cl)ccc12 (stereo not given) [chloroquine]
inactive: 1 nM -1.07% | 8.33 nM -2.02% | 100 nM 0.51% | 833.33 nM -0.4% | 10000 nM -1.51%

O=C1CC[C@@H](C(=O)N2CSC[C@H]2C(=O)O)N1 [pidotimod]
inactive: 1 nM -1.03% | 8.33 nM 0.49% | 100 nM -1.22% | 833.33 nM 2.73% | 10000 nM -0.3%

C=C1CC[C@H](O)C/C1=C/C=C1\CCC[C@]2(C)[C@@H]([C@H](C)CCCC(C)(C)O)CC[C@@H]12 [calcifediol]
inactive: 1 nM 0.8% | 8.33 nM -2.15% | 100 nM -3.43% | 833.33 nM -0.54% | 10000 nM 0.11%

CCOc1cc2ncc(C#N)c(Nc3ccc(OCc4ccccn4)c(Cl)c3)c2cc1NC(=O)/C=C/CN(C)C [neratinib]
inactive: 1 nM 0.12% | 8.33 nM -2.36% | 100 nM -7.88% | 833.33 nM -0.85% | 10000 nM -8.5%

O=C(O)[C@@H]1C[C@@H](O)CN1 [L-hydroxyproline]
inactive: 1 nM -3.79% | 8.33 nM -1.12% | 100 nM -0.27% | 833.33 nM -1.36% | 10000 nM -3.93%

CCOC(=O)Nc1ccc2c(c1)N(C(=O)CN(CC)CC)c1ccccc1CC2
inactive: 1 nM -0.45% | 8.33 nM 0.56% | 100 nM 1.77% | 833.33 nM 0.29% | 10000 nM 0.79%

O=C(CSc1nc2c(c(=O)n1-c1ccccc1)SCC2)Nc1ccc(-c2ccccc2)cn1
inactive: 1 nM 2.66% | 8.33 nM -2.46% | 100 nM 3.88% | 833.33 nM 1.2% | 10000 nM -2.73%

c1ccc(-c2nc(CN3CCN(c4ncccn4)CC3)c[nH]2)cc1
inactive: 1 nM -2.28% | 8.33 nM -0.03% | 100 nM -3.72% | 833.33 nM -0.79% | 10000 nM -1.23%

CCCN1CC(NS(=O)(=O)N(CC)CC)CC2Cc3c(O)cccc3CC21 (stereo not given) [quinagolide]
inactive: 1 nM -1.57% | 8.33 nM -0.18% | 100 nM -0.29% | 833.33 nM -13.8% | 10000 nM -6.37%

CC(=O)N1CCC[C@H]1C(=O)N[C@@H](Cc1cnc[nH]1)C(=O)N[C@@H](CO)C(=O)N[C@@H](CS)C(=O)N[C@@H](CC(N)=O)C(N)=O
inactive: 1 nM 1.06% | 8.33 nM 0.67% | 100 nM 2.55% | 833.33 nM 2.87% | 10000 nM 3.86%

O=C(Nc1ccc(N2CCC(C(=O)N3CCOCC3)CC2)cc1)c1cnc(Oc2ccccc2)nc1
inactive: 1 nM 0.64% | 8.33 nM 1.26% | 100 nM 2.38% | 833.33 nM 1.19% | 10000 nM -0.78%

CCC[C@@H](NC(=O)N1C(=O)C(CC)(CC)[C@@H]1Oc1ccc(C(=O)N2CCN(C)CC2)cc1)c1ccc2c(c1)OCO2
inactive: 1 nM 1.03% | 8.33 nM 1.44% | 100 nM -0.09% | 833.33 nM 1.96% | 10000 nM -6.67%

O=C(Nc1ccccc1)N1CCC(Cc2cnc3ccccc3c2)CC1
inactive: 1 nM -0.99% | 8.33 nM -0.47% | 100 nM 0.72% | 833.33 nM -0.2% | 10000 nM -1.47%

CNC(=N)NC(=O)Nc1c(C)cccc1C [lidamidine]
inactive: 1 nM 0.93% | 8.33 nM 2.74% | 100 nM 3.39% | 833.33 nM 3.62% | 10000 nM -2.49%
